ELG1 genotox: genotoxicity induction in ELG1-luciferase HEK293T cells; hit rate 1.3% among 330,000; HEK293T ELG1-luciferase reporter, luminescence, 16 h; Potency, µM (doses to about 46 µM), for the others: at the top dose activity change, positive = activation, hits mostly activators; further: % of control where 0% means no effect; nearly all actives have a fitted effect of over 60% in size
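Screening used a luciferase reporter fused to human ELG1 in HEK293T cells. Luminescence was read on a CCD plate imager after 16 hr exposure and 30 min ONE-Glo incubation.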
FLuc counter: inhibits or activates purified firefly luciferase, miR-21 counter-screen; purified FLuc, Km substrates, luminescence inhibition; hit rate 6.9% among 360,000; P08659; Potency, µM (top dose mostly 57.5 µM), for the others: at the top dose activity change, negative = inhibition, most hits filed as inhibitors;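 further: plate controls were vehicle for no effect and reference inhibitor for full effect; nearly all actives have a fitted effect of over 55% in size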
Target sequence (P08659 whole entry, looked up): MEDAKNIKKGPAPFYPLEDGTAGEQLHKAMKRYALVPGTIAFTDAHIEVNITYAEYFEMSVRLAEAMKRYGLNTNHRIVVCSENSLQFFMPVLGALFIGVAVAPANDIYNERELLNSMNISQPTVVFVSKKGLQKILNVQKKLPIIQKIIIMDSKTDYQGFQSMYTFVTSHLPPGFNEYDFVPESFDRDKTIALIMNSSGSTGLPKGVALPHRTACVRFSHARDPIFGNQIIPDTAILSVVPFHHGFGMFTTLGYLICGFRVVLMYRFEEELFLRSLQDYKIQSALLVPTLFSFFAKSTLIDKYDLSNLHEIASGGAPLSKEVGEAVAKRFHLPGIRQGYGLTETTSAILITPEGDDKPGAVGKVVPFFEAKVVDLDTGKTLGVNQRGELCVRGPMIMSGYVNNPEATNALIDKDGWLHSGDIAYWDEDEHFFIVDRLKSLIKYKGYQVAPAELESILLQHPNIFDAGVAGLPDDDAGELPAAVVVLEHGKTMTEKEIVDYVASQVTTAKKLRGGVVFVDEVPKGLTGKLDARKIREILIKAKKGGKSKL
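Biochemical qHTS of compounds, final roughly 60 µM downward over six points, against 10 nM purified firefly luciferase using Km concentrations of substrates (10 uM D-luciferin, 10 uM ATP) in Tris acetate pH 7.5 buffer; luminescence output.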
SMN2 splice up: increases expression of the SMN2 splice variant. HEK293 SMN2-luciferase splicing reporter, luminescence, 30-36 h. Potency, µM (series often up to 46.1 µM), inactives show top-dose activity change, positive = activation, most hits filed as activators. hit rate 2.8% among 210,000. AID 1458; further: % of control where 0% means no effect; nearly all actives have a fitted effect of over 55% in size
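HEK293 cells carry an SMN2 […]–luciferase reporter in which exon 7 inclusion puts luciferase in frame. Cells were plated 10-12 h before compound addition, then incubated 30-36 h at 37C. ONE-Glo luminescence was read; sodium butyrate at 4.5 mM final served as control.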
NPC1 promoter act: NPC1 promoter activation; Huh7 NPC1 promoter luciferase reporter, 24 h; Potency, µM (highest dose often 9.22 µM), for the others: top-dose activation, most hits filed as activators; hit rate 2.4% among 320,000; further: % of control where 0% means no effect; nearly all actives have a fitted effect of over 60% in size
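Readout is luciferase luminescence, reflecting NPC1 promoter activation in stably transfected Huh7 cells after 24 h compound exposure at 37 °C in reduced-serum medium with 10% FBS.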
Rab9 prom act: activates the Rab9 promoter. Huh7 Rab9 promoter-luciferase reporter, luminescence, 24 h. Potency, µM (series often up to 9.22 µM), without a hit: at the highest dose activation, negative = inhibition, hits mostly activators. hit rate 2.8% among 320,000; further: % of control where 0% means no effect; nearly all actives have a fitted effect of over 60% in size
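Using Huh7 cells stably transfected with Rab9 promoter–luciferase, compounds were incubated 24 h at 37 °C, 5% CO2; luciferase luminescence was read 10 min after reagent addition.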
The depositor's hits bear a star; ? = inconclusive; . = not tested or not shown; [ ] = another dose, or the depositor's remark. Most compounds without a hit are left out; they make up all but 7.5% or so of the library. The call rests on the fitted dose curve; in most records, active means well fitted curve in the direction sought with a large enough effect; inconclusive means small, poorly fitted or top-dose-only effect, or another doubt; inactive means no such curve, though single readings can be large; an effect the other way counts as inactive or inconclusive. Potency means the concentration at half of the fitted maximal effect.

SMILES | ELG1 genotox | FLuc counter | SMN2 splice up | NPC1 promoter act | Rab9 prom act
CCOC(=O)NC(=S)Nc1c(C)n(C)n(-c2ccccc2)c1=O | 3% | 0% | 12% | -1% | -5%
CCOc1ccc(C(=O)CSc2nnc(N)s2)cc1 | ? | 13µM* | 12% | 2.5µM* | 3.2µM*
Nc1[nH]n2c(=O)cc(-c3ccccc3)nc2c1N=Nc1ccccc1 | -5% | 17µM* | -91% | -11% | -22%
COc1ccc(C(=O)c2oc3ccc(OC)cc3c2NC(C)=O)cc1 | 4% | -2% | 0% | -1% | 1%
COc1ccc(-c2nc(SCC(=O)NCCc3ccccc3)n[nH]2)cc1 | . | 17µM* | . | . | .
CCOC(=O)Cc1csc(/N=C/c2c(O)n(-c3ccccc3C(F)(F)F)c(=O)c3ccccc23)n1 | -6% | 11µM* | -10% | -2% | -2%
COc1ccc(-c2nc3c(-c4ccccc4)cnn3cc2C)cc1F | 7% | -16% | . | 11% | 21%
CN1CCN(CN2C(=O)C3C4C=CC(C3C2=O)C2C3C(=O)N(CN5CCN(C)CC5)C(=O)C3C42)CC1 (configuration not stated) | . | . | -7%[9.22 µM] | . | .
CC(C)[C@H](NC(=O)c1ccco1)C(=O)OCC(=O)c1ccc2c(c1)NC(=O)CO2 | -3% | ? | 4% | -2% | 1%
O=C(/C=C/c1ccco1)NC1=NCCS1 | 9.2µM* | 11µM* | 8.9µM* | 2.2µM* | 2.5µM*
CCCCN1CNC(=S)N(c2ccccc2OCC)C1 | -1% | ? | 6% | 1% | -3%
CN(C)/C=C/C(=O)c1ccc(Cl)cc1Cl | 0% | 4% | 0% | -9% | 0%
NC(N)=NC(N)=Nc1ccc(C(=O)O)cc1 | . | . | -3%[9.22 µM] | . | .
O=C(Nc1ccc(C(=O)N2CCCCC2)cc1)C1=CSCCO1 | ? | 12µM* | . | 2.8µM* | ?
Cc1cc(-c2ccc(N=Nc3c(S(=O)(=O)O)cc4cc(S(=O)(=O)O)cc(N)c4c3O)c(C)c2)ccc1N=Nc1c(S(=O)(=O)O)cc2cc(S(=O)(=O)O)cc(N)c2c1O | -44% | 21µM* | . | -13% | -12%
O=C(Nc1cccc(S(=O)(=O)NC2=NCCC2)c1)c1cc(-c2ccco2)nc2ccccc12 | -6% | ? | . | -4% | -4%
COc1cccc(CNc2cnc3ccccc3c2)c1O | 12µM* | 2.4µM* | 3.5µM* | 1.6µM* | 1.8µM*
O=C(NCc1ccccc1)c1cccc(COc2cc(Cl)ccc2Cl)c1 | ? | ? | 13µM* | 2.5µM* | 3.2µM*
CC(=O)c1cccc(NC(=O)c2ccc3ccccc3c2)c1 | ? | 1.9µM* | . | 3.2µM* | 2.8µM*
COc1ccc(-c2cc(-c3ccccc3O)[nH]n2)cc1 | ? | 0.85µM* | . | 1.8µM* | 3.2µM*
CCCCc1ccc(NC(=O)CC(C)(C)C)cc1 | 15% | 15µM* | . | ? | ?
O=C(O)c1ccc(CSc2nnc(COc3ccc(Cl)cc3Cl)o2)cc1 | ? | 19µM* | 4% | 17% | 21%
CCOc1ccc2[nH]c(C(=O)N/N=C/c3cc(OC)c(OC)c(OC)c3)cc2c1 | -11% | 4.8µM* | . | 18% | 8%
O=C(c1cc(COc2cccc(C(F)(F)F)c2)on1)N1C[C@@H]2CCC[C@H]1C2 | ? | 24µM* | . | -15% | ?
O=C(ON=C1CCN(S(=O)(=O)c2ccccc2)CC1)c1ccc(F)cc1 | 0% | -15% | -6% | -4% | 3%
SMILES | ELG1 genotox | FLuc counter | SMN2 splice up | NPC1 promoter act | Rab9 prom act
O=C(Nc1ccc(Br)cc1)c1cc(-c2ccc3c(c2)OCO3)on1 | 4% | -2% | . | -9% | -11%
CCN1CCN(C(=O)Nc2ccc(Cc3ccc(NC(=O)N4CCN(CC)CC4)cc3)cc2)CC1 | -5% | 13µM* | 7% | 1% | 11%
CC(Sc1nnc(NC2CC2)s1)C(=O)Nc1ccc(N2CCOCC2)cc1 (configuration not stated) | 1% | -1% | . | 1% | -6%
CC(=O)Nc1ccc(S(=O)(=O)Nc2cc(-c3cn4ccccc4n3)ccc2C)cc1 | . | 17µM* | ? | . | .
O=C(CCn1cnc2ccccc21)N/N=C/c1ccccc1O | ? | 8.5µM* | -53% | 1% | -35%
COc1ccccc1NCC(=O)c1ccc(Cl)cc1 | 0% | 17µM* | . | 1% | 10%
O=C(CNc1cccc(Cl)c1)c1ccc(Cl)cc1 | 5% | ? | -5% | 3% | -1%
N/C(=N\OC(=O)C12CC3CC(CC(C3)C1)C2)c1ccncc1 | 8% | 19µM* | . | -3% | -1%
COc1ccc(CCNC(=O)c2[nH]c(C)c(C(C)=O)c2C)cc1OC | -1% | 6% | ? | 2% | 3%
Cc1cc(-n2c(C)cc(C(=O)COc3cccnc3[N+](=O)[O-])c2C)no1 | 3% | -7% | . | 6% | 11%
Cc1ccc(-c2nc(C#N)c(N3CCCCC3)o2)cc1 | -3% | ? | -5% | ? | ?
CN(C)c1ccc(-c2noc(-c3ccccc3O)n2)cc1 | ? | 0.27µM* | 32% | 0.71µM* | ?
CCOc1ccc(/C=N/NC(=O)Nc2ccccc2)cc1 | 7.3µM* | 3µM* | 5µM* | ? | 2.2µM*
COCCNC(=O)CSc1nc2cc3c(cc2c(=O)n1CCCC(=O)NCc1ccc2c(c1)OCO2)OCO3 | . | -1% | . | . | .
CC(=O)Nc1ccc(NC(=O)CSc2ccc(-c3ccc(-n4ccnc4)cc3)nn2)cc1 | -1% | ? | . | 3% | -4%
CCC(=O)OC1C2CC3=C4CC(=O)OC(c5ccoc5)[C@]4(C)CCC3[C@@](C)(C2=O)C(CC(=O)OC)C1(C)C (some centres not stated) | . | . | -15% | . | .
Cc1nc2ccccn2c1C(=O)N/N=C/c1cc(C)n(-c2ccc(Cl)cc2)c1C | -3% | 21µM* | -63% | -4% | 0%
CN(Cc1nc2ccccc2c(=O)[nH]1)C(=O)C1CC(=O)N(c2cccc3ccccc23)C1 (configuration not stated) | 0% | . | . | . | .
COC(=O)/C=C1\S/C(=N/N=C/c2ccco2)NC1=O | -6% | ? | 4% | -6% | -4%
CC1CCCC(C)N1C(=O)c1cc(-c2cccs2)on1 (configuration not stated) | 12% | ? | ? | 17% | 28%
CC(C)CSc1nsc(N)n1 | 16µM* | ? | 20% | ? | ?
N/C(=N\OC(=O)Cc1ccc(Cl)cc1)c1ccncc1 | -1% | -4% | -4% | -2% | -4%
CCn1cc(C(=O)N2CCN(c3ccc(OC)cc3)CC2)c(=O)c2cc(S(=O)(=O)N(C)C3CCCCC3)ccc21 | . | -18% | ? | . | .
O=C(CCSCc1ccccc1F)NCCc1ccccc1 | 10% | -17% | ? | -1% | 0%
CCC(=O)Nc1nc(C)c(-c2csc(Nc3ccc(C(=O)O)cc3)n2)s1 | 0% | 17µM* | . | -3% | 7%
